Source: PubChem BioAssay AID652115 (Broad Institute, 2013)
Where “and” joins values, the source holds several entries; their conditions need not be identical. Equal values may be shown once. The campaign covered roughly 330,000 compounds. About 3,800 (1.2%) were called active. Cut-off read from the data, not from the text of the source: active = inhibition above about 15%; inconclusive = no clear call, values can overlap the other calls; inactive = below that. The list comes from a sample in which actives are over-represented; it also holds similar structures and randomly drawn compounds. A structure can be active in one record and inactive in another.

These compounds were tested against NAD-dependent protein deacylase sirtuin-5, mitochondrial (Homo sapiens) (UniProt Q9NXA8) (assay: SIRT5 desuccinylase inhibitors, primary screen, biochemical, fluorescence imaging, single point, set 5 (AID 652115)). Conditions: Purified SirT5, succinyl-peptide AMC, trypsin-coupled fluorescence; at 15 µM; stronger effect = higher value.
Sequence of NAD-dependent protein deacylase sirtuin-5, mitochondrial (Homo sapiens) (Q9NXA8 whole entry, looked up): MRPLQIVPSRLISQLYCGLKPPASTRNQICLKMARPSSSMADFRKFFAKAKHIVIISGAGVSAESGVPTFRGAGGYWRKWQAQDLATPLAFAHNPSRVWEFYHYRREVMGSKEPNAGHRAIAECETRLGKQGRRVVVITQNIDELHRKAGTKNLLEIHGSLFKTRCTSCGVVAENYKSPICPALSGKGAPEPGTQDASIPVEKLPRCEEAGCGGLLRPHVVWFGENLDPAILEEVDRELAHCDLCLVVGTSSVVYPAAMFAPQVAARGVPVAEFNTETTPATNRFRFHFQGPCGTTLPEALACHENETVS
In the case of `Cc1ccc(N2CC(C(=O)Nc3ccc(S(=O)(=O)N4CCCC4)cc3)CC2=O)cc1C` (configuration not stated), the inhibition was -0.84% (inactive). With `Cc1ccc(NC(=O)c2csc3c2CCCC3)cc1` the inhibition was -2.6% (inactive). `COc1cccc(S(=O)(=O)N2CCC3(CC2)CN[C@H](CO)c2c3c3ccc(OC)cc3n2C)c1` was tested, and the inhibition was 1.64% (inactive). In the case of `C/C=C/c1ccc2c(c1)O[C@H](CN(C)C)[C@H](C)CN([C@H](C)CO)S2(=O)=O`, the inhibition was -0.588% (inactive). In the case of `O=C(C[C@H]1CC[C@H]2[C@@H](COC[C@@H](O)CN2Cc2cccc(C(F)(F)F)c2)O1)NCc1ccncc1`, the inhibition was 2.67% (inactive). For `Cc1cc(N2C(=O)C(O)=C(C(=O)c3ccc(C)o3)C2c2ccc(OCc3ccccc3)cc2)no1` (configuration not stated), the inhibition was 19.4% (active). `CO[C@@H]1CN(C)C(=O)c2cc(NC(=O)CC(F)(F)F)ccc2OC[C@H](C)N(S(=O)(=O)c2cn(C)cn2)C[C@H]1C` was tested, and the inhibition was 1.11% (inactive). In the case of `CC(C)NC(=O)N[C@H]1CC[C@@H](CCNC(=O)C2CCC2)O[C@@H]1CO`, the inhibition was -0.093% (inactive). `COc1cccc(S(=O)(=O)N(C)C[C@H]2Oc3cc(C#CCN(C)C)ccc3S(=O)(=O)N([C@H](C)CO)C[C@H]2C)c1` was tested, and the inhibition was 2.32% (inactive). With `O=C(NNc1ncnc2c1cnn2-c1ccccc1)c1ccco1` the inhibition was 16.9% (active). `C[C@@H]1CN([C@@H](C)CO)S(=O)(=O)c2ccc(C3=CCCC3)cc2O[C@@H]1CN(C)Cc1ccncc1` was tested, and the inhibition was 0.906% (inactive). `O=C(C[C@@H]1CC[C@H](NC(=O)c2ccncc2)[C@@H](CO)O1)Nc1ccc(-c2ccccc2)cc1` was tested, and the inhibition was -3.04% (inactive). In the case of `CN1C(=O)c2cc(NC(=O)c3cscn3)ccc2OC[C@@H]2O[C@H](CC(=O)N3CCCCC3)CC[C@H]21`, the inhibition was 10.6% (inactive). For `COc1cc(/C=C2/C(=O)NN(c3cccc(Cl)c3)C2=O)cc(Br)c1O`, the inhibition was 9.45% (inactive). With `COc1ccccc1NC(=O)N(C)C[C@H]1Oc2cc(Br)ccc2S(=O)(=O)N([C@H](C)CO)C[C@@H]1C` the inhibition was -3.29% (inactive) and -0.792% (inactive). `Cc1ccccc1NC(=O)Cn1c(=O)n(CC2CCCO2)c(=O)c2ccccc21` (configuration not stated) was tested, and the inhibition was -0.914% (inactive). `CCOC(=O)C(C)Oc1cccc2c(=O)n(CC(=O)NCCc3ccc(OC)c(OC)c3)ccc12` (configuration not stated) was tested, and the inhibition was -3.89% (inactive). For `N#Cc1ccc(-c2ccc(C3[C@@H]4CN(S(=O)(=O)c5ccccc5F)C[C@H]3N4)cc2)cc1` (some centres not stated), the inhibition was -1.48% (inactive) and -0.825% (inactive). With `COc1ccccc1-n1c(SCC(=O)Nc2cccc(C(=O)O)c2)nnc1-c1ccccc1O` the inhibition was 3.18% (inactive). For `CC(C)NC(=O)N(C)C[C@@H]1Oc2ccc(NC(=O)C3CC3)cc2C(=O)N([C@@H](C)CO)C[C@H]1C`, the inhibition was 0.185% (inactive). `Cc1sc(NC(=O)c2ccc3ncsc3c2)c(C(N)=O)c1C` was tested, and the inhibition was -6.86% (inactive). For `COCC#Cc1cnc2c(c1)C(=O)N([C@@H](C)CO)C[C@@H](C)[C@@H](CN(C)S(=O)(=O)c1cccc(OC)c1)O2`, the inhibition was -3.81% (inactive). `COc1ccc(C#Cc2ccc3c(c2)[C@]2(C(=O)N3)[C@H](c3ccccc3OCCO)N3[C@H](c4ccccc4)[C@H](c4ccccc4)OC(=O)[C@H]3[C@@H]2C(=O)N2CCCCCCC2)cc1` was tested, and the inhibition was 0.608% (inactive). With `C[C@@H]1CN([C@@H](C)CO)C(=O)c2c(c3ccccc3n2C)-c2ccccc2CO[C@@H]1CN(C)S(=O)(=O)c1ccc(F)cc1` the inhibition was 3.02% (inactive). In the case of `COCC#Cc1cnc2c(c1)C(=O)N([C@H](C)CO)C[C@@H](C)[C@@H](CN(C)Cc1ccccc1F)O2`, the inhibition was 1.75% (inactive). With `Cc1noc(C)c1NC(=O)N(C)C[C@@H]1Oc2cc(Br)ccc2S(=O)(=O)N([C@@H](C)CO)C[C@H]1C` the inhibition was -3.62% (inactive) and 22.1% (active). With `O=C(N[C@H]1C=C[C@@H](CC(=O)N2CCN(c3ccccc3)CC2)O[C@@H]1CO)c1ccncc1` the inhibition was -0.959% (inactive). With `COc1ccc2c3c([nH]c2c1)[C@H](CO)N(Cc1nccs1)CC31CCN(Cc2ccncc2)CC1` the inhibition was 1.68% (inactive). With `CC=Cc1ccc2n(c1=O)C[C@@H]1[C@@H](CO)[C@H](C(=O)NCC3CC3)[C@H]2N1C(=O)c1ccccc1` (mixture of isomers) the inhibition was -10.5% (inactive). With `CCOC(=O)c1cnc2nc(SCc3ccccc3Cl)[nH]n2c1=O` the inhibition was -0.638% (inactive). In the case of `O=C(C[C@H]1C[C@H]2c3cc(NC(=O)NC4CCCC4)ccc3O[C@H]2[C@H](CO)O1)NCCc1ccccc1`, the inhibition was -4.04% (inactive). With `COCC(=O)Nc1ccc2c(c1)C(=O)N(C)C[C@@H](OC)[C@H](C)CN(C(=O)c1ccccn1)[C@@H](C)CO2` the inhibition was 0.122% (inactive). `C[C@@H]1CN([C@H](C)CO)C(=O)c2cc(NS(=O)(=O)c3ccc(F)cc3)ccc2O[C@H]1CN(C)Cc1ccncc1` was tested, and the inhibition was -0.686% (inactive). `C/C=C/c1cnc2c(c1)C(=O)N([C@@H](C)CO)C[C@@H](C)[C@H](CN(C)Cc1cncnc1)O2` was tested, and the inhibition was -2.68% (inactive). `Cc1noc(C)c1NC(=O)Nc1ccc2c(c1)C(=O)N([C@@H](C)CO)C[C@@H](C)[C@H](CN(C)C)O2` was tested, and the inhibition was -1.93% (inactive). For `CO[C@H]1CN(C)C(=O)c2ccc(NC(=O)c3cnccn3)cc2OC[C@H](C)N(C)C[C@@H]1C`, the inhibition was 0.983% (inactive). In the case of `Cc1c(C(=O)NCCN2CCOCC2)sc2nc(-c3ccc(F)cc3)cn12`, the inhibition was 26.8% (active). With `COc1ccccc1CN1[C@H](CO)[C@H](c2ccccc2)C12CN(C(=O)c1ccccn1)C2` the inhibition was -0.913% (inactive). In the case of `N#CC(C#N)=CN=c1ccn(Cc2ccc(Cl)cc2Cl)cc1`, the inhibition was 16.1% (active). For `CC1COc2ccccc2N1S(=O)(=O)c1ccccc1` (configuration not stated), the inhibition was -1.33% (inactive). In the case of `COC(=O)COc1cccc2c(=O)n(CC(=O)NCCc3ccc(OC)c(OC)c3)ccc12`, the inhibition was 15.1% (active). `COc1ccccc1S(=O)(=O)N1C[C@@H]2N[C@H](C1)C2c1ccc(-c2cccc(C)c2)cc1` (some centres not stated) was tested, and the inhibition was 1.28% (inactive) and 16.2% (active). `O=C(Cn1ncc2c3ccccc3n(Cc3ccccc3)c2c1=O)NCCCN1CCOCC1` was tested, and the inhibition was 0.065% (inactive). With `O=C(Nc1ccccc1F)N1C[C@@H]2[C@H](c3ccccc31)[C@@H](CO)N2C(=O)Nc1ccccc1` the inhibition was -0.735% (inactive). `CCNC(=O)C[C@@H]1CC[C@@H]2[C@H](COc3ccc(NC(=O)Nc4cccc(C)c4)cc3C(=O)N2C)O1` was tested, and the inhibition was -1.08% (inactive). With `CCC(=O)N1[C@@H]2CN(C(=O)Nc3ccc(Cl)cc3)c3ccccc3[C@@H]2[C@@H]1CO` the inhibition was -1.71% (inactive). With `CCOC(=O)c1c(-c2ccccc2)oc2cc(Br)c(O)cc12` the inhibition was 0.164% (inactive). With `COCCNC(=O)C1CCN(S(=O)(=O)c2ccc3c(c2)OCCO3)CC1` the inhibition was -1.09% (inactive). `COc1ccc(Cl)cc1NC(=O)COC(=O)c1ccc(Br)o1` was tested, and the inhibition was 21% (active). With `C=CCN1C(=O)C(O)(CC(=O)c2ccccn2)c2ccccc21` (configuration not stated) the inhibition was 26.6% (active). In the case of `Cc1ccc(S(=O)(=O)N2C[C@@H]3CCCC[C@@H]3[C@@H](C)[C@H]2c2cn(Cc3ccccc3)c3ccc(F)cc23)cc1`, the inhibition was 26.5% (active). `O=C(NCCc1ccc(F)cc1)c1ccc2nccnc2c1` was tested, and the inhibition was 16% (active). With `O=S(=O)(c1ccccc1F)N1[C@@H]2CNC[C@H]1C2c1ccc(-c2cncnc2)cc1` (some centres not stated) the inhibition was -2.66% (inactive). With `O=C(NCC[C@@H]1CC[C@H](NC(=O)C2CC2)[C@H](CO)O1)c1cnccn1` the inhibition was 1.79% (inactive). With `Cn1c(CC(=O)Nc2ccc(F)cc2)nnc1SCC(=O)NC1CCCCC1` the inhibition was 0.115% (inactive). `CN(C)CC(=O)Nc1ccc2c(c1)[C@H]1C[C@H](CC(=O)NCc3ccc4c(c3)OCO4)O[C@@H](CO)[C@H]1O2` was tested, and the inhibition was 0.927% (inactive). In the case of `O=S(=O)(Cc1ccccc1)N1CCCCN2[C@@H](CO)[C@@H](c3ccc(-c4ccc(F)cc4)cc3)[C@@H]2C1`, the inhibition was 4.06% (inactive). For `Cc1cc([N+](=O)[O-])ccc1NS(=O)(=O)c1ccccc1`, the inhibition was 4.53% (inactive). With `COc1cccc(S(=O)(=O)N2C[C@@H]3N[C@H](C2)C3c2ccc(-c3cccc(C(=O)N(C)C)c3)cc2)c1` (some centres not stated) the inhibition was 1.44% (inactive) and 6.3% (inactive). `C[C@H](CO)N1C[C@H](C)[C@@H](CN(C)C(=O)Nc2ccnc(N3CCOCC3)c2)OCc2ccccc2-c2c(n(C)c3ccccc23)C1=O` was tested, and the inhibition was -5.68% (inactive). In the case of `COC1=C/C(=C/c2c(N)n3nc(CC(=O)N4CCOCC4)sc3nc2=O)C=CC1=O`, the inhibition was 15.9% (active). In the case of `O=C(C[C@@H]1CC[C@H]2[C@@H](COC[C@@H](O)CN2Cc2nccs2)O1)NCc1ccc(-c2ccccc2)cc1`, the inhibition was 3.03% (inactive). With `COc1ccc(CNC(=O)COC(=O)c2ccc(C)c(S(=O)(=O)N3CCOCC3)c2)cc1OC` the inhibition was -1.07% (inactive). For `O=C1c2ccccc2NC(c2ccc(-c3cccc(Cl)c3)o2)N1O` (configuration not stated), the inhibition was 1.64% (inactive). With `CC(C)CC#Cc1ccc2c(c1)O[C@@H](CN(C)C(=O)c1ccccc1F)[C@H](C)CN([C@H](C)CO)S2(=O)=O` the inhibition was 6.8% (inactive). With `CN(C)C(=O)[C@@H]1[C@@H](CO)[C@@H]2Cn3c(ccc(-c4ccncc4)c3=O)[C@H]1N2C(=O)NC1CCCC1` the inhibition was -68% (inactive). With `CO[C@H]1CN(C)C(=O)c2ccc(NS(=O)(=O)c3cn(C)cn3)cc2OC[C@@H](C)N(CC2CC2)C[C@H]1C` the inhibition was 10.4% (inactive).
